Bioassay records from PubChem BioAssay.
POLB inh: inhibitors of human DNA polymerase beta; Potency, µM (series often up to 114 µM), for inactives: top-dose activity change, negative = inhibition, actives largely listed as inhibitors; Pol beta primer extension/strand displacement, fluorescence kinetic; 1.3% of 340,000 active; also: potency is read from the fitted curve at half-maximal effect; % is scaled to controls: 0 for no effect and ±100 for the full control effect
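Pol beta (10 nM) was preincubated with compound for 15 min at room temperature. The reaction was then started with 50 nM substrate and read immediately and after a further 10 min at room temperature.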
PI5P4K alpha inh: PI5P4K alpha (human) kinase inhibition; P48426; PI5P4Kalpha enzyme, ADP-Glo luminescence, 60 min; active compounds read low; max response, %; 1.2% of 330,000 active; AID 652105; active = max response of -50% or lower; inconclusive = between -30% and -50%; inactive = -30% or higher; also: value at the top dose of about 77 µM; % is scaled to controls: 0 for no effect and ±100 for the full control effect
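Human PI5P4Kalpha with substrate in 0.038 M HEPES pH 7.4, 0.28 mM EGTA, 0.1% CHAPS, 5% DMSO; reaction started with 5 microM ATP (final), 60 min at room temperature. ADP formed read by ADP-Glo luminescence.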
POLK inh: inhibitors of human DNA polymerase kappa | purified Pol kappa, fluorescent DNA synthesis assay, 10 min | Potency, µM (titrated, usually from 107 µM), for inactives: top-dose activity, negative = inhibition, hits mostly inhibitors | 0.53% of 400,000 active | Q9UBT6; also: potency is read from the fitted curve at half-maximal effect; % is scaled to controls: 0 for no effect and ±100 for the full control effect
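Pol kappa 10 nM + cpd, 15 min RT; start w/ substrate 50 nM final; fluorescence kinetic read, 0 and 10 min. Neg ctrl: buffer, no enzyme.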
Pol eta inh: blocks human DNA polymerase eta activity; recombinant Pol eta, fluorescent DNA replication assay; Potency, µM (top dose mostly 114 µM), for the others: at the top dose activity change, negative = inhibition, usual class: inhibitors; 1.2% of 390,000 active; AID 588591; also: potency is read from the fitted curve at half-maximal effect; % is scaled to controls: 0 for no effect and ±100 for the full control effect
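Fluorescent replication assay: 50 nM final substrate added after a 15 min room-temperature compound preincubation with 10 nM enzyme. Signal taken at 0 min and again at 10 min.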
POLI inh: DNA polymerase iota (human) inhibition; Potency, µM (series often up to 115 µM), without a hit: at the top dose activity, negative = inhibition, actives largely listed as inhibitors; Pol iota fluorescent replication assay, 10 min; Q9UNA4; 1% of 390,000 active; also: potency is read from the fitted curve at half-maximal effect
Target sequence (Q9UNA4 whole entry, looked up): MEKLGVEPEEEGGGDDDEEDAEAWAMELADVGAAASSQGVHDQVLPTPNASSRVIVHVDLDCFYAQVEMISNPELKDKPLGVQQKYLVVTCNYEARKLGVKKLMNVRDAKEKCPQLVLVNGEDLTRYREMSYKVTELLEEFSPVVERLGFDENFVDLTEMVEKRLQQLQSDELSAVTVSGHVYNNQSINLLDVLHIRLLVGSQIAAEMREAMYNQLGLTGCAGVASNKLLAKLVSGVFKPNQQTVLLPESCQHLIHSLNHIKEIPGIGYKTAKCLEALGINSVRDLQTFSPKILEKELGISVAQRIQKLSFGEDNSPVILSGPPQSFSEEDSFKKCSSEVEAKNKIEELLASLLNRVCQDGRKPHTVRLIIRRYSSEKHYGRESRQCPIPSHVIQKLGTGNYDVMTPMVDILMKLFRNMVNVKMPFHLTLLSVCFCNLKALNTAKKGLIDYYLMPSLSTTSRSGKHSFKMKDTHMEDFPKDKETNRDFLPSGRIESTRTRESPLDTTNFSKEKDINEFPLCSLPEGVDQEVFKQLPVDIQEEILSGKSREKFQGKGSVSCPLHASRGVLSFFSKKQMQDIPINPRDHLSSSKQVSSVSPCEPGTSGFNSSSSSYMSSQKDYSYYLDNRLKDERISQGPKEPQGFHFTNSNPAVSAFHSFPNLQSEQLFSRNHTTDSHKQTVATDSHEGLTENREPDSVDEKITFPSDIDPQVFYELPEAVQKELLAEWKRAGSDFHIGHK
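Fluorescent replication assay read twice, at 0 min and 10 min after adding 50 nM (final) substrate. Enzyme (10 nM) and compounds were first incubated 15 min at room temperature; enzyme-free buffer wells were negative controls.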
WRN inhibitor: inhibitors of human WRN helicase | Q14191 | WRN helicase unwinding, fluorescent forked duplex, kinetic | Potency, µM (doses to about 114 µM), inactives show at the highest dose activity change, negative = inhibition, hits mostly inhibitors | 0.46% of 360,000 active | AID 651768; also: potency is read from the fitted curve at half-maximal effect; % is scaled to controls: 0 for no effect and ±100 for the full control effect; nearly all actives have a fitted effect of over 55% in size
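Fluorescence dequenching readout, ex 525 nm/em 598 nm, kinetic mode: forked duplex DNA (100 nM final) with adjacent fluorophore and quencher unwound by WRN (20 nM final) with 2 mM ATP. Compound preincubation 15 min, room temperature.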
Active calls of the source: *; ? = inconclusive; / = no result shown; ! = not confirmed by another sample; [ ] = remark or other dose. Compounds with a hit are over-represented: about 2.8% of the library has one in this group of screens. Unless noted, calls follow the shape of the dose curve; as a rule, active = well fitted curve in the direction sought with a large enough effect; inconclusive = small, poorly fitted or top-dose-only effect, or another doubt; inactive = no such curve, though single readings can be large; an effect the other way counts as inactive or inconclusive.

SMILES	POLB inh	PI5P4K alpha inh	POLK inh	Pol eta inh	POLI inh	WRN inhibitor
O=C1CCCC2=C1C(c1ccc(Br)cc1)c1c([nH]c(=S)[nH]c1=O)N2 (stereo unspecified)	-21%	-75*	-31%	-10%	?	-3%
Cc1cc(/C(N)=N/OC(=O)c2cccc(Cl)c2)no1	89µM*	-9	-11%	-12%	-33%[58.9 µM]	?
O=c1cc(O)c2c(=O)n(C3CCCCC3)c3ccccc3c2o1	45µM*	/	-23%	?	?	-18%[57.1 µM]
O=C(CSc1nc2ccccc2c(=O)[nH]1)Nc1ccc(C(=O)O)cc1	?	-88*	-21%	0%	59%	-30%
CN(C)C(=O)C[C@@H]1CC[C@@H](NC(=O)C2CCC2)[C@@H](CO)O1	/	0	/	/	/	-1%
N#CC1=C(N)n2c(s/c(=C\c3ccco3)c2=O)=C(C#N)C1c1ccco1 (stereo unspecified)	7.1µM*	-70*	22µM*	3.2µM*	7.9µM*	40µM*
CC(Cn1cncn1)C(=O)N1CCN(S(=O)(=O)c2ccccc2)CC1 (stereo unspecified)	-12%	3	-9%	-17%	128%	-7%
O=C(c1ccco1)N1CCN(C(=O)c2cc(-c3ccccn3)nc3ccc(Cl)cc23)CC1	?	-59*	-26%	?	?	-34%
Cn1nnnc1SCCNCc1cc(Br)ccc1OCc1ccccc1Cl	0%	/	2%	-14%	-2%	/
Cc1ccc(N2CC(C(=O)N3CCN(c4ccccn4)CC3)CC2=O)cc1 (stereo unspecified)	/	-8	?	50µM*	?	-5%[11.6 µM]
Oc1cccc(/C=N/Nc2ncnc3c2ncn3Cc2ccccc2)c1	1%	-3	-20%	-8%	-5%	-25%
CCOc1ccc(-c2nn(-c3ccccc3)cc2/C=C2\SC(=S)N(C3CCS(=O)(=O)C3)C2=O)cc1 (stereo unspecified)	23%	/	-21%	4%	14%	2%
Cn1c(/N=C/c2c(O)ccc3ccccc23)nc2ccccc21	50µM*	/	-5%	89µM*	7.9µM*	45µM*
COc1cccc(NC(=O)Cn2nnc(-c3nc(-c4ccccc4)no3)c2N)c1	18µM*	/	-11%[60.1 µM]	-4%	89µM*	/
CCCc1nc2sc3ccccc3c(=O)c2c(=O)n1Cc1ccc(OC)cc1	23%	1	-14%	-8%	?	1%
Cc1ccc(Cn2c(=O)c3cccnc3n(CC(=O)Nc3cccc(C(F)(F)F)c3)c2=O)cc1	-125%	8	-30%	?	89µM*!	0%
Cc1sc2nc(SCC(=O)Nc3ccc(Cl)c(C(=O)O)c3)[nH]c(=O)c2c1C	/	-5	-11%	-12%	33%	-6%
Cc1ccc(C2C3=C(CCCC3=O)Nc3[nH]c(=S)[nH]c(=O)c32)cc1 (stereo unspecified)	7%	/	-20%	2%	?	4%
O=C(O)c1cnn2c1C(=O)N(Cc1cccs1)CC2	20µM*	1	7%	32µM*	9%	-4%
Cc1nc(SCc2cccc(Cl)c2)nc2c1CCCC2	18%	/	0%	-17%	30%	/
CO/N=C(/C(=O)N[C@@H]1C(=O)N2C(C(=O)O)=C(C[n+]3ccc(N)n3CCO)CS[C@H]12)c1csc(N)n1	/	/	4%[19.4 µM]	/	/	/
CN(C)C(=O)c1cccc(-c2cnc3c(NC=O)cc(-c4ccccc4N(C)C)cn23)c1	/	?	/	/	/	1%
CCCCCOc1ccc(C2C(C(=O)c3ccc(C)o3)=C(O)C(=O)N2c2cc(C)on2)cc1 (stereo unspecified)	-9%	-55*	6%	-25%	12%	0%
Cc1ccc(C(=O)Nc2cccc(C(F)(F)F)c2)cc1NC(=O)c1c[nH]c2cc(C(F)(F)F)ccc2c1=O	/	-1	5%	-11%	-13%	-5%
CC(=O)c1sc(N/N=C\c2c(O)ccc3ccccc23)nc1C	/	-53*	-4%	-14%	?	-24%
SMILES	POLB inh	PI5P4K alpha inh	POLK inh	Pol eta inh	POLI inh	WRN inhibitor
CC1=C(C(=O)Nc2ccccc2)C2(CCCCC2)C(C#N)=C(S)N1	-26%	-58*	-17%	-8%	-7%	?
COCc1cc(C)nc(SCC(=O)Oc2ccccc2)c1C#N	2%	-3	2%	-2%	159%	0%
O=[N+]([O-])c1ccccc1S(=O)(=O)N1CCN(C2CCN(Cc3ccccc3)CC2)CC1	4%	-1	-2%	-3%	?	?
O=C(CCCCn1cnc2c(=S)nc[nH]c21)Nc1ccc(C(=O)O)c(O)c1	/	-68*	-23%	?	?	?
NC(=S)NNc1c(F)c(F)c(F)c(F)c1F	-3%	-54*	2%	-15%	92%	-3%
CNC(=O)c1nnsc1S(=O)c1ccc(Cl)cc1 (stereo unspecified)	26%	?	-7%	-5%	75%	28µM*
CCCC[C@]12Cc3ccccc3C(O1)c1c(cc(-c3ccccc3)oc1=O)O2	3.5µM*	/	/	/	/	/
CCN1CCN(C(=O)Cn2ncc3c4ccccc4n(Cc4c(C)cc(C)cc4C)c3c2=O)CC1	20%	/	-6%	-12%	-3%	/
O=S(=O)(c1ccc(Cl)cc1)c1nc(-c2ccccc2)oc1N1CCN(c2ccccc2)CC1	13%	/	11%	1%	?	/
COc1ccc(CNC(=O)C2CCCN(c3nnc(C)c4c(C)n(-c5ccc(C)cc5)nc34)C2)cc1 (stereo unspecified)	-19%	/	-4%	?	38%	/
COc1ccc2c(c1)OC1(O)COc3cc(OC)c(OC)cc3C1=C2 (stereo unspecified)	/	/	-15%[60.1 µM]	/	/	/
O=C(/C=C/c1cccs1)NC(=S)Nc1ccc(C(=O)O)cc1	-1%	-72*	12%	2%	8%	1%
CNc1cc(-c2ccc(CC#N)cc2)ncn1	/	5	/	/	/	-2%
COc1cccc(/C=N\NC(=O)c2ccc(Cn3cc(Br)c([N+](=O)[O-])n3)o2)c1O	40µM*	-8	-12%	-11%	-7%	-18%
Cc1ccc(-c2nc3ccc(C(=O)O)cc3nc2-c2ccc(C)cc2)cc1	14%	/	-18%	0%	5%	-2%
Cc1ccccc1Cn1ccc(NC(=O)c2nn3cccnc3c2Cl)n1	-1%	0	-8%	-15%	64%	-4%
COCCNC(=O)C1(C)CCCN(Cc2ccc(Oc3ccccc3)cc2)C1 (stereo unspecified)	/	2	/	/	/	1%[57.1 µM]
Cc1nn(-c2ccccc2)c(Cl)c1C(=O)NCc1cccs1	13µM*	?	-41%	?	?	-7%
O=C(O)c1cc(-c2ccc(/C=N/N3C(=O)C4C5C=CC(CC5)C4C3=O)o2)ccc1Cl (stereo unspecified)	-22%	1	-18%	50µM*	7%	-3%
CCCN1Cc2cccc(C(=O)Nc3cc(OC)cc(OC)c3)c2C1=O	7%	/	-13%	-1%	-28%[58.9 µM]	-12%
Cc1ccc(-c2cc(NC=O)c3ncc(-c4cccc(C(=O)N(C)C)c4)n3c2)cc1	/	?	/	/	/	-15%
